Experimental data: PubChem BioAssay AID1159580 (chemical genetic matrix, 2015)
Screen size: about 5,500 compounds; about 2,000 (36%) were called active. Roughly 18% stayed inconclusive and do not appear here. Cut-off read from the data, not from the text of the source: active = normalized growth mostly below about 0.91 (no sharp cut-off); inconclusive = no clear call, values can overlap the other calls; inactive = mostly above about 0.92. Some of the results follow.

Assay: chemical genetic growth profiling, strain panel (AID 1159580);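 note: tested at 20 µM; growth read once vehicle control cultures reached saturation at 30 °C; 1 = growth at the plate median or of vehicle wells; lower values mean less growth of the strain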
Details: S. cerevisiae deletion strains, growth OD

Measured: normalized growth

O=P1(NCCCl)OCCCN1CCCl (stereo not given)
inactive: locus YAL021C, strain ccr4, stronger effect = lower value 0.964 | locus YAL026C, strain drs2, stronger effect = lower value 0.991 | locus YAL030W, strain snc1, stronger effect = lower value 0.992 | locus YBL061C, strain skt5, stronger effect = lower value 0.993 | locus YBR009C, strain hhf1, stronger effect = lower value 1.01 | locus YBR023C, strain chs3, stronger effect = lower value 0.987 | locus YBR171W, strain sec66, stronger effect = lower value 0.98 | locus YBR231C, strain swc5, stronger effect = lower value 1 | locus YBR279W, strain paf1, stronger effect = lower value 0.997 | locus YCL011C, strain gbp2, stronger effect = lower value 0.975 | locus YCL016C, strain dcc1, stronger effect = lower value 0.992 | locus YCL061C, strain MRC1, stronger effect = lower value 0.987 | locus YCL069W, strain vba3, stronger effect = lower value 0.989 | locus YCR088W, strain abp1, stronger effect = lower value 0.971 | locus YDL005C, strain med2, stronger effect = lower value 0.995 | locus YDL040C, strain nat1, stronger effect = lower value 0.987 | locus YDR001C, strain nth1, stronger effect = lower value 0.985 | locus YDR069C, strain doa4, stronger effect = lower value 0.995 | locus YDR137W, strain rgp1, stronger effect = lower value 0.988 | locus YDR159W, strain sac3, stronger effect = lower value 0.982 | locus YDR195W, strain ref2 0.985 | locus YDR297W, strain sur2, stronger effect = lower value 0.99 | locus YDR334W, strain swr1, stronger effect = lower value 0.969 | locus YDR335W, strain msn5, stronger effect = lower value 0.976 | locus YDR392W, strain spt3, stronger effect = lower value 1.01 | locus YEL003W, strain gim4, stronger effect = lower value 0.983 | locus YEL037C, strain rad23, stronger effect = lower value 0.95 | locus YEL061C, strain CIN8 (second series), stronger effect = lower value 0.977 | locus YER015W, strain faa2, stronger effect = lower value 0.99 | locus YER016W, strain bim1, stronger effect = lower value 0.986 | locus YER111C, strain swi4, stronger effect = lower value 1 | locus YER155C, strain BEM2 (second series), stronger effect = lower value 1.01 | locus YFR010W, strain ubp6, stronger effect = lower value 0.96 | locus YGL167C, strain pmr1, stronger effect = lower value 0.992 | locus YGL173C, strain kem1, stronger effect = lower value 0.984 | locus YGL227W, strain vid30, stronger effect = lower value 0.993 | locus YGL240W, strain doc1, stronger effect = lower value 1.02 | locus YGL253W, strain hxk2, stronger effect = lower value 0.986 | locus YHR013C, strain ard1, stronger effect = lower value 0.996 | locus YHR027C, strain rpn1, stronger effect = lower value 0.981 | locus YHR030C, strain SLT2, stronger effect = lower value 0.967 | locus YHR079C, strain IRE1, stronger effect = lower value 0.971 | locus YHR142W, strain chs7, stronger effect = lower value 0.943 | locus YJL092W, strain hpr5, stronger effect = lower value 0.975 | locus YJL095W, strain BCK1 (second series), stronger effect = lower value 0.995 | locus YJL095W, strain BCK1, stronger effect = lower value 0.989 | locus YJL115W, strain asf1, stronger effect = lower value 0.971 | locus YJL129C, strain trk1, stronger effect = lower value 0.97 | locus YJL154C, strain vps35, stronger effect = lower value 0.992 | locus YJL164C, strain tpk1, stronger effect = lower value 0.979 | locus YJL166W, strain qcr8, stronger effect = lower value 0.998 | locus YJL187C, strain SWE1, stronger effect = lower value 0.99 | locus YJR066W, strain TOR1, stronger effect = lower value 0.921 | locus YKL160W, strain elf1, stronger effect = lower value 0.986 | locus YKR026C, strain gcn3, stronger effect = lower value 0.971 | locus YKR091W, strain srl3, stronger effect = lower value 0.99 | locus YLL001W, strain dnm1, stronger effect = lower value 0.968 | locus YLL026W, stronger effect = lower value 1 | locus YLL041C, strain sdh2, stronger effect = lower value 0.987 | locus YLR027C, strain aat2, stronger effect = lower value 0.988 | locus YLR113W, strain HOG1, stronger effect = lower value 1 | locus YLR221C, strain rsa3, stronger effect = lower value 0.981 | locus YLR258W, strain gsy2, stronger effect = lower value 0.996 | locus YLR262C, strain YPT6 (second series), stronger effect = lower value 1.01 | locus YLR320W, strain mms22, stronger effect = lower value 1.01 | locus YLR342W, strain FKS1, stronger effect = lower value 0.99 | locus YLR357W, strain rsc2, stronger effect = lower value 0.991 | locus YLR370C, strain arc18, stronger effect = lower value 0.986 | locus YLR384C, strain iki3, stronger effect = lower value 0.981 | locus YML120C, strain ndi1, stronger effect = lower value 0.968 | locus YMR058W, strain fet3, stronger effect = lower value 0.982 | locus YMR125W, strain sto1, stronger effect = lower value 0.992 | locus YMR129W, stronger effect = lower value 0.983 | locus YMR205C, strain PFK2, stronger effect = lower value 1.01 | locus YMR231W, strain pep5, stronger effect = lower value 0.992 | locus YNL071W, strain lat1, stronger effect = lower value 0.996 | locus YNL183C, strain NPR1, stronger effect = lower value 0.93 | locus YNL209W, strain ssb2, stronger effect = lower value 0.991 | locus YNL248C, strain rpa49, stronger effect = lower value 0.946 | locus YNL322C, strain KRE1 (second series), stronger effect = lower value 0.986 | locus YNR049C, strain mso1, stronger effect = lower value 0.985 | locus YOR001W, strain rrp6, stronger effect = lower value 0.973 | locus YOR070C, strain gyp1, stronger effect = lower value 0.993 | locus YOR080W, strain dia2, stronger effect = lower value 0.987 | locus YOR083W, strain WHI5, stronger effect = lower value 0.981 | locus YOR106W, strain vam3, stronger effect = lower value 0.982 | locus YOR231W, strain MKK1, stronger effect = lower value 0.968 | locus YOR265W, strain rbl2, stronger effect = lower value 0.99 | locus YOR270C, strain vph1, stronger effect = lower value 0.922 | locus YOR290C, strain snf2, stronger effect = lower value 0.994 | locus YPL051W, strain arl3, stronger effect = lower value 0.999 | locus YPL078C, strain atp4, stronger effect = lower value 0.978 | locus YPL106C, strain sse1, stronger effect = lower value 0.997 | locus YPL240C, strain hsp82, stronger effect = lower value 0.986 | locus YPL256C, strain CLN2, stronger effect = lower value 0.95
